Giardia kill – Small Molecules that selectively kill Giardia lamblia: qHTS | Giardia lamblia trophozoite viability | activity change, % at 7.66 µM, hits read low | hit rate 0.15% among 340,000; in the data active = activity change below about -80%; inconclusive = between about -30% and that limit;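 also: parasites exposed to compound for two days anaerobically before the ATP read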
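Compounds were tested on trophozoites seeded at 100 cells/well and held 48 hrs at 37 deg C anaerobically. An ATP-based luminescent kit measured the remaining live cells.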
IL-1B inflam inh – qHTS for Inhibitors of Inflammasome Signaling: IL-1-beta AlphaLISA Primary Screen; THP-1 LPS/ATP IL-1B secretion, AlphaLISA, 16 h; stronger effect = lower value; hit rate 4.7% among 360,000; AID 743279, 2014; activity change, % at 57.5 µM; in the data active = activity change below about -50%; inconclusive = mostly about -30% to -49%
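THP-1 cells pretreated 1 hr with compounds (up to 57.5 uM final), then stimulated with LPS (250 ng/mL final) plus ATP (1.25 mM final); secreted IL-1B measured by AlphaLISA after 16 hr, decreased signal indicating inhibition.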
DT40 TDP1 no CPT – qHTS for Inhibitors of human tyrosyl-DNA phosphodiesterase 1 (TDP1): qHTS in cells in absence of CPT. hit rate 15% among 420,000. Potency, µM (series often up to 46.2 µM), without a hit: at the top dose activity change, negative = growth inhibition, hits mostly inhibitors. DT40 Tdp1-/- hTDP1 cells, no CPT, ATP luminescence, 48 h; also: potency is read from the fitted curve at half-maximal effect; nearly all actives have a fitted effect of over 55% in size
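DT40 Tdp1-/-;hTDP1 cells, no CPT (DMSO vehicle only), 400 cells/well; compounds pin-transferred; ≥48 hr, 37 °C; CellTiter-Glo 30 min RT dark, luminescence read.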
DT40 TDP1 CPT – qHTS for Inhibitors of human tyrosyl-DNA phosphodiesterase 1 (TDP1): qHTS in cells in presence of CPT; Potency, µM (doses to about 46.2 µM), inactives show at the top dose activity change, negative = growth inhibition, hits mostly inhibitors; hit rate 12% among 420,000; chicken DT40 Tdp1-/-;hTDP1 cells + 20 nM CPT, ATP luminescence, 48 h; also: potency is read from the fitted curve at half-maximal effect; nearly all actives have a fitted effect of over 55% in size
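Cell growth measured by CellTiter-Glo luminescence after a minimum 48 h, 37 C compound exposure with 20 nM CPT in Tdp1-knockout DT40 cells stably expressing hTDP1, seeded 400/well; qHTS titration format.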
ELG1 repair inh – qHTS screen for small molecules that inhibit ELG1-dependent DNA repair in human embryonic kidney (HEK293T) cells expressing luciferase-tagged ELG1; HEK293T ELG1-luciferase reporter, luminescence, 16 h; DNA damage induced by 5-fluorouridine; Potency, µM (highest dose often 46.1 µM), without a hit: top-dose activity change, negative = inhibition, actives largely listed as inhibitors; hit rate 2.3% among 330,000; AID 504467, 2011; also: potency is read from the fitted curve at half-maximal effect; nearly all actives have a fitted effect of over 55% in size
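Reporter activity after DNA damage by 5-fluorouridine is monitored. Compound-treated cells incubate 16 hr at 37 °C, then ONE-Glo is added for 30 min before luminescence reading.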
TDP1 inh – qHTS Assay for Inhibitors of Tyrosyl-DNA Phosphodiesterase (TDP1) | Tyrosyl-DNA phosphodiesterase 1 (Homo sapiens), Q9NUW8 | recombinant TDP1, AlphaScreen DNA substrate cleavage | Potency, µM (doses to about 130 µM), inactives show top-dose activity change, negative = inhibition, hits mostly inhibitors | hit rate 0.28% among 350,000 | AID 485290, 2010; also: potency is read from the fitted curve at half-maximal effect; nearly all actives have a fitted effect of over 40% in size
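Steps: enzyme plus compound, 15 min RT; add biotin/phosphotyrosine-FITC oligonucleotide (15 nM final), react 5 min; add donor/acceptor beads (10 ug/ml final), 10 min; read AlphaScreen. Tdp1 at 1 nM final.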
ELG1 FLuc counter – qHTS screen for small molecules that inhibit ELG1-dependent DNA repair: Hit Confirmation in Cell-Based Luciferin Assay. shares compounds with ELG1 repair inh. AID 624247, 2012. hit rate 3% among 350. cell-free firefly luciferase luminescence counter-screen, ViewLux. Potency, µM (titrated, usually from 46.1 µM), for inactives: top-dose activity change, negative = inhibition, actives largely listed as inhibitors; also: potency is read from the fitted curve at half-maximal effect
ELG1 Luc conf – HTS assay for small molecules that inhibit ELG1-dependent DNA repair in human embryonic kidney (HEK293T) cells expressing luciferase-tagged ELG1: Hit Confirmation; shares compounds with ELG1 repair inh; HEK293T ELG1-luciferase levels, luminescence; cells co-treated with 5-fluorouridine; Potency, µM (titrated, usually from 46.1 µM), for inactives: at the highest dose activity change, negative = inhibition, usual class: inhibitors; hit rate 68% among 670; also: potency is read from the fitted curve at half-maximal effect; nearly all actives have a fitted effect of over 55% in size
ELG1-Luc MMS – confirmation of human ELG1 repair inhibitors, MMS stimulated | shares compounds with ELG1 repair inh | HEK293T luciferase-tagged ELG1 level, MMS stimulated | Potency, µM (top dose mostly 46.1 µM), for the others: top-dose activity change, negative = inhibition, most hits filed as inhibitors | hit rate 53% among 670; also: potency is read from the fitted curve at half-maximal effect; nearly all actives have a fitted effect of over 60% in size
ELG1 5-FU – qHTS screen for small molecules that inhibit ELG1-dependent DNA repair: Hit Confirmation with 5FU Viability; Potency, µM (doses to about 46.1 µM), inactives show top-dose activity change, negative = viability loss, most hits filed as cytotoxic; cell viability with 5-FU, ELG1-dependent repair; shares compounds with ELG1 repair inh; 670 tested, under 10 active;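 also: ELG1-luc HEK293T cells cotreated with 5-fluorouridine at 10 µM final; potency is read from the fitted curve at half-maximal effect; viability measured 16 h after compound addition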
ELG1 MMS viab – qHTS screen for small molecules that inhibit ELG1-dependent DNA repair: Hit Confirmation with MMS Viability; shares compounds with ELG1 repair inh; Cell viability with MMS, ELG1-dependent DNA repair; Potency, µM (highest dose often 46.1 µM), inactives show top-dose activity change, negative = viability loss, hits mostly cytotoxic; hit rate 33% among 670; AID 624251, 2012;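 also: ELG1-luc HEK293T cells co-treated with 10 µM MMS; potency is read from the fitted curve at half-maximal effect; viability read 16 h after compound addition; nearly all actives have a fitted effect of over 60% in size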
Cell viab unstim – qHTS screen for small molecules that inhibit ELG1-dependent DNA repair: Hit Confirmation with Unstimulated Viability Assay. Potency, µM (series often up to 45.9 µM), without a hit: at the top dose activity change, negative = loss of viability, most hits filed as cytotoxic. cell viability counter-screen, unstimulated, luminescence. shares compounds with ELG1 repair inh. AID 624252, 2012. hit rate 8% among 900;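 also: potency is read from the fitted curve at half-maximal effect; compound exposure lasted 16 hours before reading; nearly all actives have a fitted effect of over 55% in size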
FLuc biochem – qHTS screen for small molecules that inhibit ELG1-dependent DNA repair: Hit Confirmation in Biochemical Luciferin Assay; shares compounds with ELG1 repair inh; AID 624253, 2012; hit rate 10% among 350; Potency, µM (doses to about 57.5 µM), for inactives: at the highest dose activity, negative = inhibition, usual class: inhibitors; purified firefly luciferase, luminescence counter-screen; also: potency is read from the fitted curve at half-maximal effect
The depositor's hits bear a star; ? = inconclusive; · = no result shown; [ ] = another dose, or the depositor's remark. Most compounds without a hit are left out; they make up all but 19% or so of the library. Unless noted, calls follow the shape of the dose curve; as a rule, active = well fitted curve in the direction sought with a large enough effect; inconclusive = small, poorly fitted or top-dose-only effect, or another doubt; inactive = no such curve, though single readings can be large; an effect the other way counts as inactive or inconclusive. % is scaled to controls: 0 for no effect and ±100 for the full control effect.

SMILES	Giardia kill	IL-1B inflam inh	DT40 TDP1 no CPT	DT40 TDP1 CPT	ELG1 repair inh	TDP1 inh	ELG1 Luc conf	ELG1-Luc MMS	ELG1 5-FU	ELG1 MMS viab	Cell viab unstim	others
Cc1cc(C(=O)Nc2ccccc2-c2nc(CNC(=O)c3ccc(F)cc3F)c(C)o2)c(C)o1	·	·	-20.0%	-3.5%[9.04 µM]	·	·	·	·	·	·	·
COc1ccc2cc(C[C@@H]3CC[C@@H](CO)O3)ccc2c1	?	8.8	-25.2%	0.5%	?	0.3%[56.1 µM]	·	·	·	·	-2.1%
CN(C)c1ccc(C=Nc2cncc3ccccc23)cc1	·	·	-25.1%	13.5%	·	·	·	·	·	·	-4.8%	ELG1 FLuc counter=49.6%;FLuc biochem=0.291µM*
Cc1ccc(-c2nc(NC(=O)c3cc(C(C)(C)C)nn3C)sc2C)cc1Cl	-8.2	-0.8	?	?	4.61µM*	0.0%	?	-18.9%	2.5%	?	?
CC(C)CNc1nc(Oc2ccc(=O)n(C)n2)nc(N2CCOCC2)n1	-3.3	5.5	-7.6%	-19.9%	?	8.0%	·	·	·	·	·
